In PubChem BioAssay (NCI):
Compounds without any hit were thinned out: in the full panel of roughly 79,000, 15% have a hit. Calls of active or inactive are those of the source. Cut-off read from the data, not from the text of the source: active = growth inhibition above about 70%; inactive = the rest.

Legend:
[1] = NCI Yeast Anticancer Drug Screen. Data for the rad52 strain (AID 147);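 note: 0% = growth of vehicle-treated control cultures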; settings: S. cerevisiae rad52 mutant growth inhibition, stronger effect = higher value
In short: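 Growth of repair-deficient yeast cells was compared between compound-treated and vehicle-treated cultures to give percent inhibition.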

[2] = NCI Yeast Anticancer Drug Screen. Data for the wt1 strain (AID 149);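 note: 0% = growth of vehicle-treated wt1 cultures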; settings: S. cerevisiae wt1 strain (SPY 50644) growth inhibition, stronger effect = higher value
In short: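 Compounds are added to wt1 yeast cultures. Growth is then measured. Inhibition is expressed relative to vehicle-treated controls.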

[3] = NCI Yeast Anticancer Drug Screen. Data for the rad50EPP+ strain (AID 151);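 note: 0% = growth of vehicle-treated control cultures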; settings: S. cerevisiae rad50 mutant strain, stronger effect = higher value
In short: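 Measured: growth inhibition of rad50EPP+ yeast. Reference: vehicle-treated controls. Screen uses strains with defined genetic alterations in DNA damage repair or cell cycle control.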

[4] = NCI Yeast Anticancer Drug Screen. Data for the mgt1 strain (AID 153); settings: S. cerevisiae mgt1 mutant growth inhibition, stronger effect = higher value
In short: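 Compounds were applied to mgt1 mutant yeast, and growth was then compared against vehicle-treated control cultures to give percent inhibition.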

[5] = NCI Yeast Anticancer Drug Screen. Data for the rad50 strain (AID 155);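 note: 0% = growth of vehicle-only cultures of the same strain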; settings: S. cerevisiae rad50 strain growth inhibition, stronger effect = higher value
In short: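 Inhibition values express reduced yeast growth in compound-treated cultures relative to vehicle-treated controls.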

[6] = NCI Yeast Anticancer Drug Screen. Data for the mec2-1 strain (AID 157); settings: S. cerevisiae mec2-1 strain, stronger effect = higher value
In short: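 Compounds were applied to mec2-1 yeast cells. Their growth was then compared with that of vehicle-treated cultures to give growth inhibition.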

[7] = NCI Yeast Anticancer Drug Screen. Data for the rad14 strain (AID 159);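 note: 0% = growth of vehicle-treated control cultures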; settings: S. cerevisiae rad14 strain growth inhibition, stronger effect = higher value
In short: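 A mutant yeast strain defective in DNA damage repair is treated with compound; inhibition of its growth is scored against untreated, vehicle-exposed cultures.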

[8] = NCI Yeast Anticancer Drug Screen. Data for the sgs1 mgt1 strain (AID 161);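 note: 0% = growth of cultures given vehicle only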; settings: S. cerevisiae sgs1 mgt1 strain, stronger effect = higher value
In short: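 Yeast cells carrying a defined DNA-repair defect were exposed to test compounds. Growth inhibition was measured relative to vehicle-treated controls.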

[9] = NCI Yeast Anticancer Drug Screen. Data for the CLN2oe strain (AID 163);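 note: 0% = growth of vehicle-only control cultures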; settings: S. cerevisiae CLN2oe strain, stronger effect = higher value
In short: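 Cells of an engineered yeast line with disturbed cell-cycle regulation are treated with compound. Inhibition of growth is then calculated relative to the vehicle-treated reference.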

[10] = NCI Yeast Anticancer Drug Screen. Data for the cln2 rad14 strain (AID 165);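 note: 0% = growth equal to vehicle treated cultures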; settings: S. cerevisiae cln2 rad14 strain, stronger effect = higher value
In short: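 Strain: cln2 rad14 yeast, altered in cell cycle control and DNA damage repair. Read-out: growth inhibition vs vehicle.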

[11] = NCI Yeast Anticancer Drug Screen. Data for the bub3 strain (AID 167); settings: S. cerevisiae bub3 mutant strain, stronger effect = higher value
In short: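 Steps: expose the mutant yeast strain to compound; grow alongside vehicle-treated cultures; measure growth; express inhibition against the vehicle cultures.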

[12] = NCI Yeast Anticancer Drug Screen. Data for the wt2 strain (AID 169);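 note: 0% = growth of vehicle-treated yeast cultures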; settings: S. cerevisiae wt2 strain growth inhibition, stronger effect = higher value
In short: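 Growth of compound-treated yeast is measured and expressed as inhibition relative to vehicle-only controls.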

[13] = NCI Yeast Anticancer Drug Screen. Data for the mlh1 strain (AID 171);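 note: 0% = growth of vehicle-treated control cultures of the same strain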; settings: S. cerevisiae mlh1 strain growth inhibition, stronger effect = higher value
In short: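 Test agents were incubated with yeast bearing a defined DNA damage repair or cell cycle control alteration; values are growth inhibition normalised to vehicle-treated cultures.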

[14] = NCI Yeast Anticancer Drug Screen. Data for the sgs1 strain (AID 173);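 note: 0% = growth of vehicle-only control cultures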; settings: S. cerevisiae sgs1 mutant, stronger effect = higher value
In short: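 Strain with an altered DNA repair or cell cycle pathway exposed to compound. Growth then measured. Value = inhibition versus vehicle control.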

[15] = NCI Yeast Anticancer Drug Screen. Data for the rad18 strain (AID 177); settings: S. cerevisiae rad18 mutant growth inhibition, stronger effect = higher value
In short: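 DNA-repair-defective yeast; compound treatment; growth inhibition scored against vehicle.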

[16] = NCI Yeast Anticancer Drug Screen. Data for the mlh1 rad18 strain (AID 175); settings: S. cerevisiae mlh1 rad18 strain growth inhibition, stronger effect = higher value
In short: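 A repair-deficient yeast strain is exposed to test compound, and growth is scored relative to vehicle-treated controls.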

[17] = at 5.0 µM (retest, dose inferred, filed as 0.5)
[18] = at 50.0 µM (retest, dose inferred, filed as 5.0)

Measured: growth inhibition

O=[N+]([O-])c1ccc(=S)[nH]c1
inactive: [1]; at 1.2 µM 1% | [1]; at 3.7 µM 0% | [1]; at 11.0 µM -1% | [1]; at 33.0 µM 49% | [2]; at 1.2 µM -1% | [2]; at 3.7 µM -2% | [2]; at 11.0 µM -6% | [2]; at 33.0 µM 13% | [3]; at 1.2 µM 0% | [3]; at 3.7 µM -2% | [3]; at 11.0 µM 23% | [4]; at 1.2 µM -3% | [4]; at 3.7 µM -2% | [4]; at 11.0 µM 1% | [4]; at 33.0 µM 34% | [5]; at 1.2 µM 0% | [5]; at 3.7 µM -6% | [5]; [17] -5% | [5]; at 11.0 µM -5% | [5]; at 33.0 µM 28% | [6]; at 1.2 µM -2% | [6]; at 3.7 µM -1% | [6]; [17] -9% | [6]; at 11.0 µM -5% | [6]; at 33.0 µM 60% | [7]; at 1.2 µM -5% | [7]; at 3.7 µM -6% | [7]; at 11.0 µM -5% | [7]; at 33.0 µM 42% | [8]; [17] 32% | [9]; at 1.2 µM -1% | [9]; at 3.7 µM -8% | [9]; at 11.0 µM -8% | [9]; at 33.0 µM -10% | [9]; at 100.0 µM 67% | [10]; [17] 5% | [10]; [18] 55% | [10]; at 50.0 µM 37.6% | [11]; at 1.2 µM -6% | [11]; at 3.7 µM -7% | [11]; [17] 10% | [11]; at 11.0 µM -6% | [11]; at 33.0 µM 54% | [12]; at 1.2 µM 0% | [12]; at 3.7 µM 1% | [12]; at 11.0 µM 2% | [12]; at 33.0 µM 39% | [13]; at 1.2 µM 0% | [13]; at 3.7 µM 1% | [13]; at 11.0 µM 1% | [13]; at 33.0 µM 52% | [14]; at 1.2 µM 0% | [14]; at 3.7 µM 4% | [14]; at 11.0 µM 17% | [15]; at 1.2 µM -1% | [15]; at 3.7 µM 0% | [15]; at 11.0 µM -5% | [15]; at 33.0 µM 40%
active: [1]; at 100.0 µM 93% | [2]; at 100.0 µM 78% | [3]; at 33.0 µM 85% | [3]; at 100.0 µM 97% | [4]; at 100.0 µM 93% | [5]; [18] 99% | [5]; at 50.0 µM 98.8% | [5]; at 100.0 µM 86% | [6]; [18] 88% | [6]; at 50.0 µM 99.4% | [6]; at 100.0 µM 99% | [7]; at 100.0 µM 99% | [8]; [18] 100% | [8]; at 50.0 µM 98.2% | [11]; [18] 98% | [11]; at 50.0 µM 99.3% | [11]; at 100.0 µM 98% | [12]; at 100.0 µM 93% | [13]; at 100.0 µM 96% | [14]; at 33.0 µM 76% | [14]; at 100.0 µM 99% | [15]; at 100.0 µM 94%

CCCCCCCCC/C=C/C=C/C(=O)NCC(=O)NC1C(O)C(O)C(Nc2ncnc3nc[nH]c23)OC1C(O)CO (stereo not drawn)
inactive: [1]; at 1.2 µM -19% | [1]; at 3.7 µM 11% | [1]; at 11.0 µM 10% | [1]; at 33.0 µM 69% | [1]; at 100.0 µM 67% | [2]; at 1.2 µM -41% | [2]; at 3.7 µM -23% | [2]; at 11.0 µM -27% | [2]; at 33.0 µM 33% | [2]; at 100.0 µM 20% | [3]; at 1.2 µM -19% | [3]; at 3.7 µM -17% | [3]; at 11.0 µM -15% | [3]; at 33.0 µM -36% | [3]; at 100.0 µM -48% | [4]; at 1.2 µM -33% | [4]; at 3.7 µM -22% | [4]; at 11.0 µM -14% | [4]; at 33.0 µM 43% | [4]; at 100.0 µM 39% | [5]; at 1.2 µM -53% | [5]; at 3.7 µM -47% | [5]; [17] 47% | [5]; at 11.0 µM -52% | [5]; at 33.0 µM -75% | [5]; at 50.0 µM 16.9% | [5]; at 100.0 µM -24% | [6]; at 1.2 µM -61% | [6]; at 3.7 µM -30% | [6]; [17] 9% | [6]; at 11.0 µM 14% | [6]; at 33.0 µM -11% | [6]; [18] 43% | [6]; at 50.0 µM 6.95% | [6]; at 100.0 µM -27% | [7]; at 1.2 µM -17% | [7]; at 3.7 µM -5% | [7]; at 11.0 µM -8% | [7]; at 33.0 µM 8% | [7]; at 100.0 µM 51% | [8]; [17] 2% | [8]; [18] -55% | [8]; at 50.0 µM 69.2% | [9]; at 1.2 µM 4% | [9]; at 3.7 µM 8% | [9]; at 11.0 µM 11% | [9]; at 33.0 µM 18% | [9]; at 100.0 µM -11% | [10]; [17] -1% | [10]; [18] -13% | [10]; at 50.0 µM 10.8% | [11]; at 1.2 µM -64% | [11]; at 3.7 µM -38% | [11]; [17] 5% | [11]; at 11.0 µM -58% | [11]; at 33.0 µM 5% | [11]; [18] -16% | [11]; at 50.0 µM 24.9% | [11]; at 100.0 µM 3% | [12]; at 1.2 µM 7% | [12]; at 3.7 µM 24% | [12]; at 11.0 µM 53% | [12]; at 33.0 µM 61% | [12]; at 100.0 µM 56% | [13]; at 1.2 µM -44% | [13]; at 3.7 µM -38% | [13]; at 11.0 µM -50% | [13]; at 33.0 µM 18% | [13]; at 100.0 µM -29% | [16]; [17] 20% | [16]; [18] 41% | [16]; at 50.0 µM 49.4% | [15]; at 1.2 µM -7% | [15]; at 3.7 µM 7% | [15]; at 11.0 µM 21% | [15]; at 33.0 µM 53% | [15]; at 100.0 µM 48%
active: [5]; [18] 83%
